The source of these data is PubChem BioAssay (Tox21).

Results filed as inconclusive are left out. Activity calls are given as the source filed them. Unless noted, the call rests on the fitted dose curve; in most records, active means well fitted curve in the direction sought with a large enough effect in the repeat runs; inconclusive means weak or mixed curves; inactive means no such curve, though single readings can be large; an effect the other way counts as inactive or inconclusive.

Test [1] can be described thus: qHTS assay to identify small molecule agonists of the sonic hedgehog signaling (Shh) pathway (AID 1259368; calls by dose curve; further: series mostly up to about 92 µM; nearly all actives have a fitted effect of over 15% in size). In short, it runs like this:
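NIH/3T3-derived 3T3Gli1-Luc cells carrying a stably integrated Gli1 response element–firefly luciferase reporter were plated, left 4 hr at 37 C, then given compounds in DMSO for 24 hr. Luminescence was read 30 min after adding luciferase reagent.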

Test [2] in a line: qHTS assay to identify small molecule antagonists of the sonic hedgehog signaling (Shh) pathway (AID 1259369; calls by dose curve; further: nearly all actives have a fitted effect of over 45% in size; further: potency means the concentration at half of the fitted maximal effect). In a few lines:
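NIH/3T3-derived 3T3Gli1-Luc cells with stably integrated Gli1-Luc reporter were preincubated 4hr at 37 C, then given compounds in DMSO plus Shh conditioned medium and incubated 24hr. Firefly luciferase luminescence read after 30min reagent at room temperature.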

Test [3] is described as follows: qHTS assay to identify small molecule agonists of the estrogen receptor beta (ER-beta) signaling pathway - cell viability counter screen (AID 1259380). Further: nearly all actives have a fitted effect of over 30% in size. Further: potency means the concentration at half of the fitted maximal effect. In short, it runs like this:
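ER-beta-UAS-bla HEK293T cells in medium with 2% charcoal-stripped FBS were preincubated 6 hr at 37C, dosed with compound in DMSO for 16 hr, then after the bla read, CellTiter-Glo was added for 30 min at room temperature; luminescence recorded.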

Test [4] in a line: qHTS assay to identify small molecule agonists of the sonic hedgehog signaling (Shh) pathway - cell viability counter screen (AID 1259366). Further: nearly all actives have a fitted effect of over 50% in size. Further: potency means the concentration at half of the fitted maximal effect. In a few lines: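 CellTiter-Fluor fluorescence read-out, 1 hr at 37C, added after 23hr compound exposure. Cells: 3T3 Gli1-Luc, an NIH/3T3 clone with stably integrated Gli1-Luc reporter, plated 4hr before compound.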
Test [5] can be described thus: qHTS assay to identify small molecule antagonists of the sonic hedgehog signaling (Shh) pathway - cell viability counter screen (AID 1259367). Further: nearly all actives have a fitted effect of over 55% in size. Further: potency means the concentration at half of the fitted maximal effect. In short, it runs like this: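 After a 4 hr settling period, 3T3 Gli1-Luc cells were treated with DMSO-dissolved chemicals and conditioned medium, kept 24 hr at 37C in 5% CO2, and assayed for viability by CellTiter-Fluor fluorescence following 1 hr reagent incubation.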

The nature of test [6]: qHTS assay to identify small molecule agonists of the androgen receptor (AR) signaling pathway in the presence of an antagonist - cell viability counter screen (AID 1259379). Further: nearly all actives have a fitted effect of over 25% in size. Further: potency means the concentration at half of the fitted maximal effect. In short, it runs like this: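 MDA-kb2 human breast carcinoma cells (stable MMTV-luciferase, AR/GR responsive) were seeded 3,000 cells/well, pre-incubated 5 hr at 37C without CO2, then given 3.0uM nilutamide and compounds at 15 concentrations for 16 hr. Viability was read by CellTiter-Fluor fluorescence.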

Test [7] in a line: qHTS assay to identify small molecule agonists or antagonists of the thyroid stimulating hormone receptor (TSHR) signaling pathway - wild type cell line counter screen (AID 1259384; calls by dose curve). In short, it runs like this:
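Wild-type HEK293 cells were plated 18 h at 37 C/5% CO2, pin-dosed with compound plus Ro20-1724 medium, held 30 min at room temperature, then given cAMP-d2 and anti-cAMP-cryptate; fluorescence was read after 1 h. Fifteen concentrations, triplicate.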

For test [8], the target named is Thyrotropin receptor (Homo sapiens) (UniProt P16473). Nature of the test: qHTS assay to identify small molecule antagonists of the thyroid stimulating hormone receptor (TSHR) signaling pathway (AID 1259385; calls by dose curve; further: nearly all actives have a fitted effect of over 20% in size). In short, it runs like this:
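TSHR-HEK293 cells were plated and held 18 h at 37C/5% CO2, then given compound plus Ro20-1724 and stimulated with TSH at 1.5 ng/mL final. After 30 min at room temperature, cAMP was detected with cAMP-d2/anti-cAMP-cryptate (1 h) by fluorescence.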

A short description of test [9]: qHTS assay to identify small molecule agonists of the estrogen receptor alpha (ER-alpha) signaling pathway in the presence of an antagonist - cell viability counter screen (AID 1259386).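 Further: cells exposed to compounds for 22 h at 37 °C before the viability read; nearly all actives have a fitted effect of over 30% in size.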 Further: potency means the concentration at half of the fitted maximal effect. In a few lines: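 VM7Luc4E2 cells (endogenous full-length ER-alpha, 4×ERE-luciferase) were held 5 days in phenol red-free medium with 10% charcoal-stripped FBS, plated, then given 10.0nM ICI-182,780 and compounds at 15 concentrations for 22hr at 37C; viability read by CellTiter-Fluor fluorescence.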

A short description of test [10]: qHTS assay to identify small molecule HDAC inhibitors - cell viability counter screen (AID 1259365). Further: series mostly up to about 92 µM; nearly all actives have a fitted effect of over 50% in size. In short, it runs like this: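 HCT-116 (wild type), 1,500 cells/well, overnight 37C/5% CO2; compound in DMSO 2hr; CellTiter-Glo 30min RT; luminescence read.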
The nature of test [11]: qHTS assay to identify small molecule antagonists of the estrogen receptor beta (ER-beta) signaling pathway - cell viability counter screen (AID 1259382). Further: nearly all actives have a fitted effect of over 55% in size. Further: potency means the concentration at half of the fitted maximal effect. In short, it runs like this: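 ER-beta-UAS-bla HEK293T cells (2,000/well, 2% charcoal-stripped FBS) were pre-incubated 6 hr at 37C, then given compound plus 1nM final 17-beta-estradiol for 16 hr. Viability was read in the same wells by CellTiter-Glo luminescence after 30 min at room temperature.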

Test [12] can be described thus: qHTS assay to identify small molecule HDAC inhibitors (AID 1259364). Further: top concentration of the series differs between compounds; nearly all actives have a fitted effect of over 45% in size. In short, it runs like this:
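Wild-type HCT-116 cells were plated overnight, exposed to compounds for 2 h at 37 °C, then given HDAC-Glo class I/II luminogenic reagent for 30 min at room temperature before luminescence was read.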

For test [13], the target named is Estrogen receptor beta (Homo sapiens) (UniProt Q92731). Nature of the test: qHTS assay to identify small molecule agonists of the estrogen receptor beta (ER-beta) signaling pathway (AID 1259377; active means well fitted activation curve with a large enough effect in the signal ratio in the repeat runs, not every such curve was filed as active; the % refers to the signal ratio). In a few lines:
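Beta-lactamase reporter readout: fluorescence of LiveBLAzer B/G FRET substrate after 2 h at room temperature, following 16 h compound treatment of ER-beta-UAS-bla HEK293T cells at 37C in 2% charcoal-stripped FBS medium.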

Test [14] addresses Estrogen receptor (Homo sapiens) (UniProt P03372). Nature of the test: qHTS assay to identify small molecule agonists of the estrogen receptor alpha (ER-alpha) signaling pathway in the presence of an antagonist (AID 1259383; calls by dose curve; further: top concentration of the series differs between compounds; nearly all actives have a fitted effect of over 15% in size). In a few lines: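 VM7Luc4E2 cells (endogenous full-length ER-alpha, 4×ERE-luciferase) were precultured 5 days in phenol red-free medium with 10% charcoal-stripped FBS, given 10.0nM ICI-182,780 (final), then treated with compounds at 15 concentrations for 22hr at 37C; luminescence read with ONE-Glo.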

Test [15] concerns the target Progesterone receptor (Homo sapiens) (UniProt P06401). Nature of the test: qHTS assay to identify small molecule agonists of the progesterone receptor (PR) signaling pathway (AID 1346784; calls by dose curve; further: nearly all actives have a fitted effect of over 30% in size). In a few lines: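 HEK 293T PR-UAS-bla reporter cells, 2% charcoal-stripped FBS; 6 hr settle at 37C/5% CO2, compound (DMSO) 16 hr, LiveBLAzer B/G FRET substrate 2 hr RT, fluorescence intensity read.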

Test [16] has as its target Androgen receptor (Homo sapiens) (UniProt P10275). Nature of the test: qHTS assay to identify small molecule agonists of the androgen receptor (AR) signaling pathway in the presence of an antagonist (AID 1259381; calls by dose curve; further: nearly all actives have a fitted effect of over 15% in size). In short, it runs like this: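 MDA-kb2 human breast carcinoma cells carrying an MMTV-luciferase reporter (AR- and GR-responsive) were treated with compounds at 15 concentrations plus 3.0uM final nilutamide for 16hr at 37C without CO2; luminescence was read after ONE-Glo addition.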

Chain of Thyrotropin receptor (Homo sapiens) (P16473 whole entry, looked up): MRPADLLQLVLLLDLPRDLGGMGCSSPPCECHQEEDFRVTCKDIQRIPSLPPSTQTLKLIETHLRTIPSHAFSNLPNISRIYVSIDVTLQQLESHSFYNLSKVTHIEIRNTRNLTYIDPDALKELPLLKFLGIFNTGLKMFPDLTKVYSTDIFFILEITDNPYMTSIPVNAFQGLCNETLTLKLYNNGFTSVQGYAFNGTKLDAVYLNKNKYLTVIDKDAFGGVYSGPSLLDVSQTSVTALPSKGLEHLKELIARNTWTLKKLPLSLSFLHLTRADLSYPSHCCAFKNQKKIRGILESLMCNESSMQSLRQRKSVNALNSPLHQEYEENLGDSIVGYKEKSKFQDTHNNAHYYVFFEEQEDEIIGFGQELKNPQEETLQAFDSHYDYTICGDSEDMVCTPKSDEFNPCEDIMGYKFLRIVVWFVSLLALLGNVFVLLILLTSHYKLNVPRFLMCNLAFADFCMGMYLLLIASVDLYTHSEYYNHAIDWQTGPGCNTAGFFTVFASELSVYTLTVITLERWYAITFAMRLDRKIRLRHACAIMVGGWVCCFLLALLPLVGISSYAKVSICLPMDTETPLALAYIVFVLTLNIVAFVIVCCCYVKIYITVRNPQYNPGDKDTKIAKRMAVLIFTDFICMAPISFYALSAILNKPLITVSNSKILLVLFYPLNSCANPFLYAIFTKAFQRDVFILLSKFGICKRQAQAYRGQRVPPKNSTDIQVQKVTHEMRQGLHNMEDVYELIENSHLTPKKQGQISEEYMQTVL
Chain of Estrogen receptor beta (Homo sapiens) (Q92731 whole entry, looked up): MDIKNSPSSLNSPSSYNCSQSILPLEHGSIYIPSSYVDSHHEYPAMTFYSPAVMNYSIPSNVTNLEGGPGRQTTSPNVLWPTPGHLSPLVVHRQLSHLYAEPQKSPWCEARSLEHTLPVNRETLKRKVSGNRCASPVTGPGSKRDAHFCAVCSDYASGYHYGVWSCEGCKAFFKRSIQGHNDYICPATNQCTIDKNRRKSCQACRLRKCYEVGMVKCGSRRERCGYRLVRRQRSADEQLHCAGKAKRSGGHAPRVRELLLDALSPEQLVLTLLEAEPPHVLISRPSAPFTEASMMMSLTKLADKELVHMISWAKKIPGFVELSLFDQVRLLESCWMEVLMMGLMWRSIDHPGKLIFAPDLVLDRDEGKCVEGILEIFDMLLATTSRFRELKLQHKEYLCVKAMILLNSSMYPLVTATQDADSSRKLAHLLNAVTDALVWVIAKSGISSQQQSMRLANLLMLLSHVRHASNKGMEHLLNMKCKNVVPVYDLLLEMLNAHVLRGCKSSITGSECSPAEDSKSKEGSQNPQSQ
Chain of Estrogen receptor (Homo sapiens) (P03372 whole entry, looked up): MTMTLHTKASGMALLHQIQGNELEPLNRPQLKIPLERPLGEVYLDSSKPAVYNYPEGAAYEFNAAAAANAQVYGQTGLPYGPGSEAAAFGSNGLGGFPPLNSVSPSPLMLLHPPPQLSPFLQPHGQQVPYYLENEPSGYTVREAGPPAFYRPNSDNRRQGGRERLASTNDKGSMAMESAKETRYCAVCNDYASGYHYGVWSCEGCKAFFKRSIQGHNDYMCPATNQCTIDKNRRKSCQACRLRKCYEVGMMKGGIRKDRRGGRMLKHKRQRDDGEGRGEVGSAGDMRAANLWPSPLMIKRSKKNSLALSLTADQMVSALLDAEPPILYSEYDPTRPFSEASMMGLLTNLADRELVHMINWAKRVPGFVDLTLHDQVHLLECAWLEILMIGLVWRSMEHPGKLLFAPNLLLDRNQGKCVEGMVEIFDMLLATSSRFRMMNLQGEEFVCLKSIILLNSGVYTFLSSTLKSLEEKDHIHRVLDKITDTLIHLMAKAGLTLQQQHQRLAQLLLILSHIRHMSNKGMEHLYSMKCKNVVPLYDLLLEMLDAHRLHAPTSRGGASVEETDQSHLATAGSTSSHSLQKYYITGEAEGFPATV
Chain of Progesterone receptor (Homo sapiens) (P06401 whole entry, looked up): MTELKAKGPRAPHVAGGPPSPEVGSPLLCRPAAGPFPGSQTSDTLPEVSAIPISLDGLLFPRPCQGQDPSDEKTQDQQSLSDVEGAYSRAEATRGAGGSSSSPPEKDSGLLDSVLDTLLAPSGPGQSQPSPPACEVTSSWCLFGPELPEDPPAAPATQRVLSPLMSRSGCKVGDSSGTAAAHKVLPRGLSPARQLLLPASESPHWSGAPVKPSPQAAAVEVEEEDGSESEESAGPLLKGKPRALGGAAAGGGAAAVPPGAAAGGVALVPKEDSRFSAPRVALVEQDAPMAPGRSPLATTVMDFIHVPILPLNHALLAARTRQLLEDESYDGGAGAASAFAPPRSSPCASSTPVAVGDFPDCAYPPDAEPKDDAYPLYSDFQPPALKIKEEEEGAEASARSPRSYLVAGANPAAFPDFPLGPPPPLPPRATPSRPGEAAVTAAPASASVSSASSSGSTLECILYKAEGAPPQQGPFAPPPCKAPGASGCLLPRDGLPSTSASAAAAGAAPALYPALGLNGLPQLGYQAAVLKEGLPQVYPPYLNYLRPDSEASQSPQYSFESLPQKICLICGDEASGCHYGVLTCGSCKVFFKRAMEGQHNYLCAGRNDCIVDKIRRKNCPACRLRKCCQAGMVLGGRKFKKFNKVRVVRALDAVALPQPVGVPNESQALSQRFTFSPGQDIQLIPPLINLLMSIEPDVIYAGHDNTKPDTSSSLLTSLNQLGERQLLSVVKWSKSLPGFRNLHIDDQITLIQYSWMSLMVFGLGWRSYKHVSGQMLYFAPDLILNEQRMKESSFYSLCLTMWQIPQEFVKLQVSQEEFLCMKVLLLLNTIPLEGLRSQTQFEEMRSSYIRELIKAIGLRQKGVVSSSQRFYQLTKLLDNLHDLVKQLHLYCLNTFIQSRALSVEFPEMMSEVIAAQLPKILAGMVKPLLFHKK
Chain of Androgen receptor (Homo sapiens) (P10275 whole entry, looked up): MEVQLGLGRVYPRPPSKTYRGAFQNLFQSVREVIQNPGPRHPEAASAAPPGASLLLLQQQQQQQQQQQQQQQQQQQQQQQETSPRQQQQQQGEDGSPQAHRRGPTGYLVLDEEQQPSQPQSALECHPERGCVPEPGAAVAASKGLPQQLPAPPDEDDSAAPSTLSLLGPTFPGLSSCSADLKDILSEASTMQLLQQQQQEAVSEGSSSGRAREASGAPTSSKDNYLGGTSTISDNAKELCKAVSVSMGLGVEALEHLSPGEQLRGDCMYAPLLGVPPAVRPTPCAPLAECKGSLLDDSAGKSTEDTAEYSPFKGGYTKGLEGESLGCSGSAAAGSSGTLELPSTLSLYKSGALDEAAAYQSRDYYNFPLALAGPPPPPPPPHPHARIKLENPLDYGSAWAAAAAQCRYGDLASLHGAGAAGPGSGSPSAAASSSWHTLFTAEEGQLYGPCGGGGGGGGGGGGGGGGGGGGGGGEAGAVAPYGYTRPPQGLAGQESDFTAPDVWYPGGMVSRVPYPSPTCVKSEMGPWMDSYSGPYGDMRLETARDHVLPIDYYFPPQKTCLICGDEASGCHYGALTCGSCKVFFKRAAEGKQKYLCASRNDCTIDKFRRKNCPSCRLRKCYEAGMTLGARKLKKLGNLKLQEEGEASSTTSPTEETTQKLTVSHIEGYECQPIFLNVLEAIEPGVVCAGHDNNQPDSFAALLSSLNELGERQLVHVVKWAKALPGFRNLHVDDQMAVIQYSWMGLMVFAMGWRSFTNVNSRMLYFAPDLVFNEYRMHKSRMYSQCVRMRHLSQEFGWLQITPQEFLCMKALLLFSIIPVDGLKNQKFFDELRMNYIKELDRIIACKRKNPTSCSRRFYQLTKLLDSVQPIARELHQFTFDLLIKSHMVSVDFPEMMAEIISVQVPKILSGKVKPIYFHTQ

As for `CCN(CC)CCCC(C)Nc1c2ccc(Cl)cc2nc2ccc(OC)cc12` (stereo not drawn), the Potency result in [1] was “inactive”. Further, the Potency in [2] is 29.8 µM (active); in [3], 6.68 µM (active).

In the case of `C=CC(=O)OCCn1c(=O)n(CCOC(=O)C=C)c(=O)n(CCOC(=O)C=C)c1=O`, the Potency was 10.9 µM (active) in test [4]; 21.7 µM (active) in [5]; 5.45 µM (active) in [2]; 21.7 µM (active) in [6]; 48.6 µM (active) in [9]. Moreover, the Potency result in [1] and in test [8] was “inactive” each time. In addition, the outcome in test [7] was inactive.

On to `Clc1ccc2n[nH]nc2c1`, for which the Potency entry in [10], in [4], in test [5], in test [1], in [2] and in test [6] was “inactive” in each case. Further, the Potency entry in test [3], in test [11], in test [8] and in test [9] was “inactive” in each case. In addition, the outcome in [7] was inactive.

As for `Cc1oc(-c2ccccc2)nc1CCC(=O)c1ccc(CC2SC(=O)NC2=O)cc1` (stereo not drawn), the Potency result in test [12], in test [10], in test [1], in [2] and in test [8] was “inactive” each time. Also, the Potency in [3] was 6.68 µM (active). In addition, the molecule was called inactive in test [7].

As for `C/C(=C(/OCCOc1ccc(Cl)cc1)c1ccc(Cl)cc1Cl)n1ccnc1`, the Potency result in test [10], in test [4], in [1], in test [13], in test [6] and in test [8] was “inactive” each time. The Potency result in [9] is “inactive”. The Potency in test [3] was 15 µM (active). In test [7], the call was inactive.

For the molecule `Cc1[nH]nc2c1N=C(c1ccccc1Cl)c1cc([N+](=O)[O-])ccc1N2`, the Potency result in [10] and in test [1] was “inactive” in each case. Besides, the Potency is 13.7 µM (active) in test [4]; 1.72 µM (active) in [2]; 30.6 µM (active) in [6]; 27.3 µM (active) in test [3]; 48.6 µM (active) in test [11]; 27.3 µM (active) in test [9]. In addition, in test [7], the outcome was inactive.

Turning to `O=Cc1cc(O)ccc1Br`, the Potency entry in [10], in test [5], in test [1], in test [2], in test [13] and in test [6] was “inactive” each time. Moreover, the Potency entry in test [3], in test [11], in [14], in test [8] and in [9] was “inactive” throughout. Also, in [7], the outcome was inactive.

Turning to `c1ccc(CSCc2ccccc2)cc1`, the Potency entry in [10], in [5], in test [2], in test [3], in [11] and in [9] was “inactive” each time. In addition, in test [15], the Potency entry was “inactive”.

`CCCCCCCC/C=C/CCCCCCCC1=NCCN1CCO`: the Potency entry in test [12], in test [10] and in [16] was “inactive” throughout. Besides, the Potency in [2] is 54.5 µM (active); in test [6] it was 61.1 µM (active); in [3], 27.3 µM (active); in [11], 54.5 µM (active).
